Results as given in PubChem BioAssay.

Each compound was assayed on Wnt5a (protein binding on small-molecule microarray) (assay: small molecules binding Wnt5a protein – biophysical, small-molecule microarray, 635/667 nm fluorescence, primary screen (AID 1142;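 also: fluorescence read at 667 nm with signal to noise per printed feature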)). Conditions: 635 nm fluorescence, higher = more signal.

Row | Compound | composite z-score
1 | COC(=O)C(CC#Cc1ccc2c(c1)[C@]1(C(=O)N2)[C@H](c2ccc(OCCO)cc2)N2[C@H](c3ccccc3)[C@H](c3ccccc3)OC(=O)[C@H]2[C@@H]1C(N)=O)C(=O)OC | -0.0885
2 | COC(=O)C(CC#Cc1ccc2c(c1)[C@]1(C(=O)N2)[C@H](c2ccccc2OCCO)N2[C@H](c3ccccc3)[C@H](c3ccccc3)OC(=O)[C@H]2[C@@H]1C(=O)N1CCN(c2ncccn2)CC1)C(=O)OC | 0.253
3 | COC(=O)Cn1c(C(=O)N(C)C)cc2c1C[C@H]1CN(C(=O)c3ccccc3)[C@@](Cc3ccccc3)(C(=O)OC)[C@@H]21 | 0.135
4 | COC(=O)[C@@]1(Cc2ccc(OC)cc2)[C@@H]2[C@@H](CC(=O)[C@H]2CC(=O)C(=O)N(C)C)CN1C(=O)c1ccccc1 | 2.06
5 | COC(=O)[C@@]1(Cc2ccccc2)[C@H]2c3cc(C(=O)N(C)C)n(Cc4nc5ccccc5[nH]4)c3C[C@H]2CN1C(=O)c1ccccc1 | 0.118
6 | COCCOC(=O)N1C(=O)[C@@]2(c3cc(C#CCCO)ccc31)[C@H](C(=O)N1CCN(c3ncccn3)CC1)[C@H]1C(=O)O[C@H](c3ccccc3)[C@H](c3ccccc3)N1[C@@H]2c1ccc(OCCO)cc1 | 0.624
7 | C=C(CCCC)/C(=C/C[C@@H](OC(C)=O)c1cccc(OCCO)c1)c1cc(C(=O)OC)ccc1OC | -0.257
8 | C=CCOC(=O)[C@H]1[C@@H]2C(=O)O[C@@H](c3ccccc3)[C@@H](c3ccccc3)N2[C@@H](c2ccc(OCCOC(=O)[C@H]3C[C@H]4C(=O)NCC(=O)N4[C@H]3c3cccc(OCCO)c3)cc2)[C@]12C(=O)Nc1ccc(I)cc12 | 0.984
9 | CCOC(=O)C=C1C[C@@H](c2cccc([N+](=O)[O-])c2)O[C@@H](c2cccc([N+](=O)[O-])c2)O1 | 0.719
10 | COc1ccc(C#Cc2ccc3c(c2)[C@]2(C(=O)N3)[C@H](c3ccccc3OCCO)N3[C@H](c4ccccc4)[C@H](c4ccccc4)OC(=O)[C@H]3[C@@H]2C(=O)NC[C@H](O)c2ccccc2)cc1 | 0.537
11 | C=CC[C@H](O)c1ccc(O)c2ccccc12 | 0.188
12 | Cc1ccc(S[C@]2(C(=O)NCCN3CCOCC3)CC(=O)N(C(C)C)[C@@H]2c2ccc(CO)cc2I)cc1 | -0.141
13 | CN(C)C(=O)[C@]1(CCS(=O)(=O)c2ccccc2)N=C(c2ccc(OCCCO)cc2)O[C@@H]1c1ccccc1CN=[N+]=[N-] | 0.485
14 | C[C@H]1C2[C@H](Cc3ccccc3)NC(=O)[C@]23C(=O)N[C@@H](Cc2ccccc2)C(=O)N2CCC[C@H]2C(=O)NC/C=C/CC/C=C/C3[C@@H]2O[C@]12C (stereo not given in full) | 0.241
15 | C=CCN1C(=O)[C@]2(O[C@H](CCO)[C@@H]([Si](C)(C)c3ccc(OC)cc3)[C@@H]2C)c2cc(N3C(=O)c4ccccc4Oc4ccccc43)ccc21 | 0.169
16 | CO[C@H]1O[C@H](CO)[C@@H](OC(=O)Nc2ccccc2)[C@@H]2OC(=O)[C@@H](Cc3ccccc3)C/C=C/C[C@H](Cc3ccccc3)C(=O)O[C@@H]12 | 0.129
17 | COC(=O)[C@@]1(Cc2ccc(OC)cc2)[C@H]2c3cc(C(=O)N(C)C)n(Cc4c(CO)[nH]cc(C)c4=O)c3C[C@H]2CN1C(=O)c1ccccc1 | -0.172
18 | COc1cccc(C)c1NC(=O)O[C@H]1[C@H](OC(=O)Nc2ccccc2-c2ccccc2)[C@@H](OC(=O)Nc2ccccc2-c2ccccc2)[C@@H](OC)O[C@@H]1CO | 0.933
19 | CCCNC(=O)[C@@]1(Sc2ccc(C)cc2)CC(=O)N(Cc2cc(C(F)(F)F)cc(C(F)(F)F)c2)[C@@H]1c1ccc(CO)cc1 | -0.139
20 | COC(=O)[C@@]1(Cc2ccc(F)cc2)[C@H]2c3cc(C(=O)N(C)C)n(Cc4ccc(C(F)(F)F)nc4)c3C[C@H]2CN1C(=O)c1ccccc1 | 0.381
21 | COC(=O)[C@@]1(Cc2ccccc2)[C@H]2c3cc(C(=O)N(C)C)n(Cc4ccc(Cl)c(C(F)(F)F)c4)c3C[C@H]2CN1C(=O)c1ccccc1 | 0.498
22 | CN1C(=O)C2C=CC(C(O)c3ccc(I)cc3)N(N(c3ccccc3)c3ccccc3)C2C1=O (stereo not given) | -0.268
23 | Cc1ccc(S[C@]2(C(=O)NCc3ccccc3)CC(=O)N(Cc3ccccc3C(F)(F)F)[C@@H]2c2ccc(CO)cc2I)cc1 | -0.264
24 | COCCCNC(=O)[C@@]1(CCC(=O)OC(C)(C)C)N=C(c2ccc(OCCCO)cc2)O[C@H]1c1ccccc1 | 0.581
25 | C=C(COC)/C(=C/C[C@@H](OC(C)=O)c1cccc(OCCO)c1)c1cnc2ccccc2c1 | 0.603
